According to PubChem BioAssay AID1159580 (chemical genetic matrix, 2015):
In all, about 5,500 compounds went through this assay and about 2,000 (36%) were called active. Roughly 18% stayed inconclusive and do not appear here. Cut-off read from the data, not from the text of the source: active = normalized growth mostly below about 0.91 (no sharp cut-off); inconclusive = no clear call, values can overlap the other calls; inactive = mostly above about 0.92. This is one part of the list.

Assay: chemical genetic growth profiling, strain panel (AID 1159580);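 note: tested at 20 µM; growth read once vehicle control cultures reached saturation at 30 °C; 1 = growth at the plate median or of vehicle wells; lower values mean less growth of the strain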
Conditions: growth OD

Measured: normalized growth

CCCCCCOc1ccccc1C(N)=O
inactive: S. cerevisiae deletion strains, locus YNL183C, strain NPR1, stronger effect = lower value 0.869 | S. cerevisiae deletion strains, locus YNL322C, strain KRE1 (second series), stronger effect = lower value 0.978 | S. cerevisiae deletion strains, locus YNR049C, strain mso1, stronger effect = lower value 0.942 | S. cerevisiae deletion strains, locus YOL012C, strain htz1 0.5 | S. cerevisiae deletion strains, locus YOR001W, strain rrp6, stronger effect = lower value 0.904 | S. cerevisiae deletion strains, locus YOR080W, strain dia2, stronger effect = lower value 0.951 | S. cerevisiae deletion strains, locus YOR231W, strain MKK1, stronger effect = lower value 0.877 | S. cerevisiae deletion strains, locus YOR265W, strain rbl2, stronger effect = lower value 0.929 | S. cerevisiae deletion strains, locus YOR290C, strain snf2, stronger effect = lower value 0.87 | S. cerevisiae deletion strains, locus YPL106C, strain sse1, stronger effect = lower value 1.01 | S. cerevisiae deletion strains, locus YPL240C, strain hsp82, stronger effect = lower value 0.945 | S. cerevisiae deletion strains, locus YPL256C, strain CLN2, stronger effect = lower value 0.864
active: S. cerevisiae deletion strains, locus YMR307W, strain GAS1, stronger effect = lower value 0.457 | S. cerevisiae deletion strains, locus YNL067W, strain RPL9B, stronger effect = lower value 0.599 | S. cerevisiae deletion strains, locus YNL071W, strain lat1, stronger effect = lower value 0.57 | S. cerevisiae deletion strains, locus YNL153C, strain GIM3, stronger effect = lower value 0.502 | S. cerevisiae deletion strains, locus YNL209W, strain ssb2, stronger effect = lower value 0.902 | S. cerevisiae deletion strains, locus YNL233W, strain BNI4, stronger effect = lower value 0.326 | S. cerevisiae deletion strains, locus YNL248C, strain rpa49, stronger effect = lower value 0.865 | S. cerevisiae deletion strains, locus YNL250W, strain rad50, stronger effect = lower value 0.871 | S. cerevisiae deletion strains, locus YNL271C, strain bni1, stronger effect = lower value 0.696 | S. cerevisiae deletion strains, locus YNL298W, strain CLA4, stronger effect = lower value 0.778 | S. cerevisiae deletion strains, locus YNL307C, strain MCK1, stronger effect = lower value 0.0873 | S. cerevisiae deletion strains, locus YNL322C, strain KRE1, stronger effect = lower value 0.705 | S. cerevisiae deletion strains, locus YNR052C, strain pop2, stronger effect = lower value 0.797 | S. cerevisiae deletion strains, locus YOL006C, strain TOP1, stronger effect = lower value 0.135 | S. cerevisiae deletion strains, locus YOL147C, strain pex11, stronger effect = lower value 0.243 | S. cerevisiae deletion strains, locus YOR061W, strain CKA2, stronger effect = lower value 0.794 | S. cerevisiae deletion strains, locus YOR069W, strain VPS5, stronger effect = lower value 0.798 | S. cerevisiae deletion strains, locus YOR070C, strain gyp1, stronger effect = lower value 0.891 | S. cerevisiae deletion strains, locus YOR083W, strain WHI5, stronger effect = lower value 0.855 | S. cerevisiae deletion strains, locus YOR106W, strain vam3, stronger effect = lower value 0.861 | S. cerevisiae deletion strains, locus YOR136W, strain idh2, stronger effect = lower value 0.719 | S. cerevisiae deletion strains, locus YOR144C, strain elg1, stronger effect = lower value 0.485 | S. cerevisiae deletion strains, locus YOR184W, strain ser1, stronger effect = lower value 0.187 | S. cerevisiae deletion strains, locus YOR270C, strain vph1, stronger effect = lower value 0.446 | S. cerevisiae deletion strains, locus YOR316C, strain cot1, stronger effect = lower value 0.567 | S. cerevisiae deletion strains, locus YPL051W, strain arl3, stronger effect = lower value 0.878 | S. cerevisiae deletion strains, locus YPL078C, strain atp4, stronger effect = lower value 0.729 | S. cerevisiae deletion strains, locus YPR119W, strain clb2, stronger effect = lower value 0.625 | S. cerevisiae deletion strains, locus YPR141C, strain kar3, stronger effect = lower value 0.825 | S. cerevisiae deletion strains, locus YPR163C, strain tif3, stronger effect = lower value 0.142 | S. cerevisiae deletion strains, locus YPR167C, strain met16, stronger effect = lower value 0.627 | S. cerevisiae deletion strains, strain wtn01, stronger effect = lower value 0.444 | S. cerevisiae strains, strain wild type, stronger effect = lower value 0.559
